# Most compounds without a hit are left out; they make up all but 15% or so of the library.
# ELG1 repair inh: qHTS screen for small molecules that inhibit ELG1-dependent DNA repair in human embryonic kidney (HEK293T) cells expressing luciferase-tagged ELG1 | HEK293T ELG1-luciferase reporter, luminescence, 16 h; DNA damage induced by 5-fluorouridine | Potency, µM (titrated, usually from 46.1 µM), for the others: at the highest dose activity change, negative = inhibition, most hits filed as inhibitors | hit rate 2.3% among 330,000 | AID 504467, 2011; further: nearly all actives have a fitted effect of over 55% in size
#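 Quantitative HTS, concentration-response format. 2,000 cells/well co-treated with 5-fluorouridine and compound, 16 hr in 5% CO2 at 37 °C; ONE-Glo luminescence read after 30 min.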
# DT40 TDP1 CPT: qHTS for Inhibitors of human tyrosyl-DNA phosphodiesterase 1 (TDP1): qHTS in cells in presence of CPT. chicken DT40 Tdp1-/-;hTDP1 cells + 20 nM CPT, ATP luminescence, 48 h. Potency, µM (top dose mostly 46.2 µM), for inactives: top-dose activity change, negative = growth inhibition, hits mostly inhibitors. hit rate 12% among 420,000; further: nearly all actives have a fitted effect of over 55% in size
#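 Cell growth measured by CellTiter-Glo luminescence after a minimum 48 h, 37 C compound exposure with 20 nM CPT in Tdp1-knockout DT40 cells stably expressing hTDP1, seeded 400/well; qHTS titration format.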
# Gal4-VP16 FLuc: VP16 counterscreen qHTS for inhibitors of ROR gamma transcriptional activity; hit rate 3.5% among 310,000; AID 2546, 2010; Drosophila S2 Gal4-VP16 UAS-luciferase, luminescence, 20 h; Potency, µM (titrated, usually from 53.6 µM), for the others: at the highest dose activity, negative = inhibition, most hits filed as inhibitors;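 further: Gal4-VP16 expression switched on by copper sulfate through the metallothionein promoter; nearly all actives have a fitted effect of over 50% in size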
# RORgamma inh: qHTS for inhibitors of ROR gamma transcriptional activity. AID 2551, 2010. hit rate 5.4% among 310,000. Potency, µM (doses to about 53.6 µM), for the others: top-dose activity change, negative = inhibition, most hits filed as inhibitors. Drosophila S2 Gal4-RORgamma UAS-luciferase reporter, 20 h; further: nearly all actives have a fitted effect of over 60% in size
# Target sequence (P51450 whole entry, looked up, the tested form may be a part): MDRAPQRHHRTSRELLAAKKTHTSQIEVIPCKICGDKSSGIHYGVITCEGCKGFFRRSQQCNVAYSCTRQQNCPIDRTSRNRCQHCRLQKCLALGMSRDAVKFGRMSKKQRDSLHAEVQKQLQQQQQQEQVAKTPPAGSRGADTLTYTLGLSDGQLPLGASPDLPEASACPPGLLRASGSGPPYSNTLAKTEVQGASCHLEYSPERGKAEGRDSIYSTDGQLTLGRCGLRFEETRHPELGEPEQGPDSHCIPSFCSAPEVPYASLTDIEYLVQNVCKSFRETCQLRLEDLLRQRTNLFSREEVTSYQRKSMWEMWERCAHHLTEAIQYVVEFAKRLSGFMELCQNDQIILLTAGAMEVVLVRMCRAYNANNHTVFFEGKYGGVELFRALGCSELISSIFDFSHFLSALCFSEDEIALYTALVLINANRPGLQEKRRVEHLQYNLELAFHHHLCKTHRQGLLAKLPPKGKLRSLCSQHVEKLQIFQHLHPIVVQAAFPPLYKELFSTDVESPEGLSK
#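 Drosophila S2 cells stably expressing Gal4-DBD/mouse RORγ fusion under metallothionein promoter plus UAS-luciferase; compound 1 h, then 700 uM CuSO4 induction for 20 h at ambient temperature; inhibition read as reduced luminescence.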
# TDP1 cell noCPT: qHTS for Inhibitors of human tyrosyl-DNA phosphodiesterase 1 (TDP1): qHTS in cells in absence of CPT | DT40 Tdp1-/- hTDP1 cells, no CPT, ATP luminescence, 48 h | Potency, µM (highest dose often 46.2 µM), for inactives: at the highest dose activity change, negative = growth inhibition, most hits filed as inhibitors | hit rate 15% among 420,000; further: nearly all actives have a fitted effect of over 55% in size
#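 Growth kinetics read by CellTiter-Glo luminescence after ≥48 hr at 37 °C. Cells: DT40 Tdp1-/- stably carrying human TDP1, 400 per well, compound exposure in the absence of CPT (DMSO vehicle).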
# ALOX12 inh: Primary qHTS assay for inhibitors of human arachidonate 12S-lipoxygenase (ALOX12): Round 2. purified 12hLO, xylenol orange hydroperoxide absorbance. Potency, µM (titrated, usually from 108 µM), for inactives: at the top dose activity change, negative = inhibition, most hits filed as inhibitors. hit rate 1.1% among 580,000
#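 Purified human 12hLO at 150 nM in 25 mM Hepes, 0.01% Triton X-100, pH 7.0, preincubated 15 min at room temperature with compound. Reaction started with 40 uM arachidonic acid, 30 min at room temperature. Hydroperoxide measured by Fe-xylenol orange, 573/405 nm absorbance ratio.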
# The depositor's hits bear a star; ? = inconclusive; · = not tested or not shown; [ ] = remark or other dose. The call rests on the fitted dose curve; in most records, active means well fitted curve in the direction sought with a large enough effect; inconclusive means small, poorly fitted or top-dose-only effect, or another doubt; inactive means no such curve, though single readings can be large; an effect the other way counts as inactive or inconclusive. On the % scale 0 is the no-effect control and ±100 the full control effect; potency means the concentration at half of the fitted maximal effect.
SMILES,ELG1 repair inh,DT40 TDP1 CPT,Gal4-VP16 FLuc,RORgamma inh,TDP1 cell noCPT,ALOX12 inh
N#C/C(=C(/O)c1cccs1)c1nnc2n1CCCCC2,7%,0%,?,10µM*,-1%,4%
CC(=O)NC12CC3CC(C1)CC(C(=O)N1CCC(CCc4ccc(C)cc4)CC1)(C3)C2,·,·,·,·,·,-1%
O=C1NC(c2ccc3c(c2)OCO3)Nc2ccccc21 (stereo not drawn),12%,23µM*,-2%,36%,16µM*,0%
Cc1oc(CC(C)C)cc1C(=O)Nc1cccc2ccccc12,-4%,-29%,8%,-2%,-30%,?
Cc1cc(-c2nsc(=O)o2)c(S(C)(=O)=O)s1,1%,21µM*,1%,-4%,16µM*,8.9µM*
Cc1cccc(NC(=O)CSc2ccc(-c3ccccn3)nn2)c1,·,?,·,·,?,-1%
Cc1[nH]c2ccccc2c1C(=O)c1cc(Cc2ccccc2)sc1N,·,?,·,·,16µM*,?
O=C(NC1CC1)[C@@H]1CN(Cc2ccc(Cl)cc2F)C[C@H]1CO,·,·,·,·,·,45µM*
CCc1c(C(=O)NCc2ccc(OC)c(OC)c2)csc1C,·,·,·,·,·,1%
CCOC(=O)c1c(C)[nH]c(CCC(=O)NCc2ccccc2Cl)c1C,·,?,·,·,21µM*,-17%
Cc1ccc(C)c(NC(=O)N2CCN(c3nnc(C)c4c(C)n(-c5ccccc5)nc34)CC2)c1,·,-12%,·,·,-3%,-29%
COc1ccc(C2c3cc(OC)c(OC)cc3CCN2C(=O)c2ccccc2Br)cc1OC (stereo not drawn),?,-11%,?,40%,?,4%
CNC(=O)COc1cccc(N)c1,·,·,·,·,·,20%
O=C1C(Cc2ccccc2)Nc2ncnc(N3CCc4ccccc4C3)c2N1Cc1ccc(Br)cc1 (stereo not drawn),-13%,·,·,·,·,·
CC1Cc2nc(SCC(=O)NC3CCCCC3)n(C)c(=O)c2S1 (stereo not drawn),4%,-30%,·,4%[0.365 µM],-22%,-15%
COc1ccc(C(=O)Nc2sc3c(c2C#N)CCN(C(C)=O)C3)cc1,-8%,3.3µM*,-11%,-18%,4.1µM*,-7%
CCCCn1c(SCC(N)=O)nc2c(sc3ccccc32)c1=O,?,?,6%,3%,?,-17%
CS(=O)(=O)NCCc1ccc(C(=O)O)cc1,·,·,·,·,·,59%
CC(C)CCn1nc(C(=O)NC2CCCc3ccccc32)c2ccccc2c1=O (stereo not drawn),·,·,·,·,·,1%
O=C(N/N=C/c1cccc2nccnc12)c1ccccc1O,4%,5.8µM*,3.2µM*,2.5µM*,3.3µM*,0%
COc1ccc(C)cc1NC(=O)c1oc2ccc(S(=O)(=O)N3CCCCC3)cc2c1C,·,-4%,·,·,-9%,?
Cc1c(Cl)cccc1NC(=S)NC1CCN(Cc2ccccc2)CC1,-18%,?,-95%,10µM*,?,?
CCc1ccccc1Nc1nc2ccccc2n1CC,17%,-11%,?,14µM*,?,35%
CCNC(=O)O[C@@H]1CO[C@H]2[C@@H]1OC[C@@H]2Nc1nccc(-c2ccc(-c3ccccc3)cc2)n1,·,·,·,·,·,-1%
CCc1ccc2ncc(S(=O)(=O)c3ccc(Cl)cc3)c(N3CCN(CC)CC3)c2c1,·,?,·,·,16µM*,-30%
SMILES,ELG1 repair inh,DT40 TDP1 CPT,Gal4-VP16 FLuc,RORgamma inh,TDP1 cell noCPT,ALOX12 inh
COc1ccc(C(=O)OCc2c(-c3cccc(OC)c3)ncc3ccccc23)cc1,?,?,·,·,-17%,?
COC(=O)CC1C(=O)NCCN1C(=O)c1ccc2nc(C3CCCCC3)oc2c1 (stereo not drawn),·,·,·,·,·,34%
COc1cc(/C=N/OCc2cccc(Br)c2)cc(OC)c1OC,·,·,·,·,·,6%
O=C(Nc1ccc(OC(F)F)cc1)c1cc(=O)[nH]c2ccccc12,·,·,·,·,·,60%
O=C(Cc1sc(Nc2ccccc2)nc1-c1ccccc1)NCc1ccccc1,?,16µM*,?,?,?,-1%
COc1cc(-c2cc(C(=O)Nc3ccccc3N3CCOCC3)c3ccccc3n2)cc(OC)c1OC,5.8µM*,18µM*,4%,34%,21µM*,-18%
CCNC(=O)C1CCCN(Cc2ccc(OCc3ccccc3)cc2)CC1 (stereo not drawn),·,18µM*,·,·,7.3µM*,?
O=C(CN1CCCC1c1cccs1)Nc1cc(S(=O)(=O)N2CCCCC2)ccc1Cl (stereo not drawn),·,16µM*,·,·,?,217%

# From PubChem BioAssay
